# Data reported in PubChem BioAssay (Tox21).
# A number with no mark means an inactive call. Inconclusive results are not listed. Entries that show only a call come without a potency. Activity calls are given as the source filed them. Unless noted, the call rests on the fitted dose curve; in most records, active means well fitted curve in the direction sought with a large enough effect in the repeat runs; inconclusive means weak or mixed curves; inactive means no such curve, though single readings can be large; an effect the other way counts as inactive or inconclusive.
# Experiments:
# [1] = qHTS assay to identify small molecule agonists of the hypoxia (HIF-1) signaling pathway - cell viability counter screen (AID 1224844; calls by dose curve; further: nearly all actives have a fitted effect of over 50% in size; further: potency means the concentration at half of the fitted maximal effect)
# Procedure, shortened: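 HRE-bla ME-180 cells in medium with 0.5% dialyzed FBS were preincubated 5 hrs at 37C, exposed to compounds for 17 hrs, then viability was read as CellTiter-Glo luminescence after 30 min at room temperature, in the reporter wells.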
# [2] = qHTS assay to identify small molecule agonists of H2AX (AID 1224845; active means well fitted activation curve with a large enough effect in the signal ratio in the repeat runs, not every such curve was filed as active; the % refers to the signal ratio)
# Procedure, shortened: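 Wild-type CHO-K1 cells plated overnight, then exposed 3 hr at 37C to compounds at 15 concentrations (0.76% DMSO). Lysed, then HTRF anti-pH2AX(S139)-cryptate/anti-H2AX-d2 detection after 24 hr at room temperature; emissions 665 and 620 nm.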
# [3] = qHTS assay to identify small molecule agonists of the hypoxia (HIF-1) signaling pathway (AID 1224846; active means well fitted activation curve with a large enough effect in the signal ratio in the repeat runs, not every such curve was filed as active; the % refers to the signal ratio)
# Procedure, shortened: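 HRE-bla ME-180 cells (beta-lactamase reporter under hypoxia response element) were plated at 2,000 cells/well in medium with 0.5% dialyzed FBS, rested 5 hrs, then given compounds in DMSO for 17 hrs at 37C, 5% CO2. Reporter induction was read with CCF4-AM FRET substrate.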
# [4] = qHTS assay to identify small molecule agonists of H2AX - cell viability counter screen (AID 1224847; calls by dose curve; further: top concentration of the series differs between compounds; nearly all actives have a fitted effect of over 30% in size)
# Procedure, shortened: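 For this counter screen, overnight-attached CHO-K1 cells received test compounds (15 concentrations, 0.76% DMSO final); 3 hr later at 37C, CellTiter-Glo reagent was added and luminescence recorded after 30 min at room temperature.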
# [5] = qHTS assay to identify small molecule antagonists of the estrogen related receptor (ERR) signaling pathway from Tox21 library (AID 1224848); further: nearly all actives have a fitted effect of over 50% in size; further: potency means the concentration at half of the fitted maximal effect
# Procedure, shortened: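 Screening used an ERR reporter line supplied by NTP, exposed for 18 h at 37 C to library compounds delivered in DMSO. Signal was luciferase luminescence developed with ONE-Glo at room temperature for 30 min.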
# [6] = qHTS assay to identify small molecule agonists of the estrogen related receptor (ERR) signaling pathway from Tox21 library (AID 1224849; calls by dose curve; further: nearly all actives have a fitted effect of over 15% in size); details: ERR reporter cell line, ONE-Glo luciferase, 18 h; at 92.4 µM (top of the series) unless noted
# Procedure, shortened: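 ERR reporter cell line (NTP) seeded, rested 6 h at 37 C/5% CO2, then pinned with Tox21 compounds in DMSO. After 18 h at 37 C, ONE-Glo luciferase luminescence was read following 30 min at room temperature.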
# [7] = qHTS RealTime-Glo MT Cell Viability Assay in HepG2 cells - 24 hour (AID 1224867); further: nearly all actives have a fitted effect of over 50% in size; further: potency means the concentration at half of the fitted maximal effect
# Procedure, shortened: (§1)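 Compound treatment began 5 h after plating HepG2 cells (600/well) with NanoLuc luciferase and prosubstrate. Plates stayed at 37 C for 40 h; luminescence was captured at six time points, 0 h through 40 h.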
# [8] = qHTS RealTime-Glo MT Cell Viability Assay in HEK293 cells - 32 hour (AID 1224868); further: nearly all actives have a fitted effect of over 50% in size; further: potency means the concentration at half of the fitted maximal effect
# Procedure, shortened: (§2)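 Quantitative high-throughput screen of the Tox21 10K library in HEK293: cells and RealTime-Glo reagents plated together, compound added at 5 h, luminescence monitored through 40 h at 37 C.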
# [9] = qHTS RealTime-Glo MT Cell Viability Assay in HepG2 cells - 40 hour (AID 1224870); further: nearly all actives have a fitted effect of over 50% in size; further: potency means the concentration at half of the fitted maximal effect
# Procedure, shortened: (§3)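 HepG2 cells mixed with RealTime-Glo MT reagents (NanoLuc plus cell-permeant prosubstrate) were seeded at 600 cells/well, incubated 5 h at 37 C/5% CO2, then pinned with compounds in DMSO; nonlytic luminescence tracked viability during 40 h treatment.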
# [10] = A CellTox Green Cytotoxicity Assay to monitor cytotoxicity in HEK293 cells - 40 hour (AID 1224871); further: nearly all actives have a fitted effect of over 45% in size; further: potency means the concentration at half of the fitted maximal effect
# Procedure, shortened: (§4)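 HEK293 cells premixed with CellTox Green dye were seeded at 600 cells/well and left 5 h at 37 C/5% CO2 before pin transfer of 23 nL compound in DMSO. Fluorescence from dye bound to dead-cell DNA was read during 40 h treatment.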
# [11] = qHTS RealTime-Glo MT Cell Viability Assay in HepG2 cells - 8 hour (AID 1224873); further: nearly all actives have a fitted effect of over 55% in size
# Procedure, shortened: as §3
# [12] = qHTS RealTime-Glo MT Cell Viability Assay in HEK293 cells - 40 hour (AID 1224874); details: RealTime-Glo luminescence; max response: active compounds read low; further: nearly all actives have a fitted effect of over 50% in size; further: potency means the concentration at half of the fitted maximal effect
# Procedure, shortened: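 HEK293 cells mixed with RealTime-Glo reagents (NanoLuc plus cell-permeant prosubstrate) at 600 cells/well, preincubated 5 h at 37 C/5% CO2, then given 23 nL compound in DMSO. Nonlytic luminescence from viable cells was read at 0, 8, 16, 24, 32 and 40 h.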
# [13] = A CellTox Green Cytotoxicity Assay to monitor cytotoxicity in HEK293 cells - 24 hour (AID 1224875); further: nearly all actives have a fitted effect of over 45% in size; further: potency means the concentration at half of the fitted maximal effect
# Procedure, shortened: as §4
# [14] = qHTS RealTime-Glo MT Cell Viability Assay in HepG2 cells - 32 hour (AID 1224877); further: nearly all actives have a fitted effect of over 55% in size; further: potency means the concentration at half of the fitted maximal effect
# Procedure, shortened: as §1
# [15] = A CellTox Green Cytotoxicity Assay to monitor cytotoxicity in HepG2 cells - 24 hour (AID 1224878); further: nearly all actives have a fitted effect of over 45% in size; further: potency means the concentration at half of the fitted maximal effect
# Procedure, shortened: (§5)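 HepG2 cells were seeded together with the CellTox Green dye at 600 cells/well, left 5 h at 37 C/5% CO2, then given compounds in DMSO. Fluorescence from dye bound to dead-cell DNA was read repeatedly over 40 h of treatment at 37 C.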
# [16] = A CellTox Green Cytotoxicity Assay to monitor cytotoxicity in HepG2 cells - 40 hour (AID 1224879); further: nearly all actives have a fitted effect of over 40% in size; further: potency means the concentration at half of the fitted maximal effect
# Procedure, shortened: as §5
# [17] = A CellTox Green Cytotoxicity Assay to monitor cytotoxicity in HEK293 cells - 0 hour (AID 1224869); further: nearly all actives have a fitted effect of over 50% in size
# Procedure, shortened: as §4
# [18] = qHTS RealTime-Glo MT Cell Viability Assay in HEK293 cells - 16 hour (AID 1224872)
# Procedure, shortened: as §2
# [19] = A CellTox Green Cytotoxicity Assay to monitor cytotoxicity in HepG2 cells - 16 hour (AID 1224876); further: nearly all actives have a fitted effect of over 45% in size; further: potency means the concentration at half of the fitted maximal effect
# Procedure, shortened: as §5
# [20] = target: Thyrotropin receptor (Homo sapiens) (UniProt P16473); test: qHTS assay to identify small molecule agonists of the thyroid stimulating hormone receptor (TSHR) signaling pathway (AID 1224843; calls by dose curve; further: nearly all actives have a fitted effect of over 45% in size)
# Thyrotropin receptor (Homo sapiens), sequence (P16473 whole entry, looked up): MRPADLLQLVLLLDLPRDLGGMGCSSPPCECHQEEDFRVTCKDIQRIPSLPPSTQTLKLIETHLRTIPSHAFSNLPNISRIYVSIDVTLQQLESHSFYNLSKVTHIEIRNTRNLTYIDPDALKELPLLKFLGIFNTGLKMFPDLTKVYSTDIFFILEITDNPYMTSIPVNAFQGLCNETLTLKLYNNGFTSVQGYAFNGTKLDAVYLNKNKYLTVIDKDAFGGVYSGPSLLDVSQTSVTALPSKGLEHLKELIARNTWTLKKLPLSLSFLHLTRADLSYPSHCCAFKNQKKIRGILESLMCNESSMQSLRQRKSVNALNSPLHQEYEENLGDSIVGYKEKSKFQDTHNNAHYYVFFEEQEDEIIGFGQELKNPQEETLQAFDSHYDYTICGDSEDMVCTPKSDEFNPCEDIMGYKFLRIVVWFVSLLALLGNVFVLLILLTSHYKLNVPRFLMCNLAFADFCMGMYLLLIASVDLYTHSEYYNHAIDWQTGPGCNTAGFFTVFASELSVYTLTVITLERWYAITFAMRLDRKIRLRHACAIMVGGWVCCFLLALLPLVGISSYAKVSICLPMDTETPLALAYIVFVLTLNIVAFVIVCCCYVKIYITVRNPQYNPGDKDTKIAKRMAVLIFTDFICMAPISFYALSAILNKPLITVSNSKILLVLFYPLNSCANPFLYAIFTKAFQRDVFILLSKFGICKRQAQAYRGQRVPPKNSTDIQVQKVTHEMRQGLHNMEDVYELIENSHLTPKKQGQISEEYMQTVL
# Procedure, shortened: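 Cell line HEK293 with TSHR; density 800/well. Exposure 30 min RT. Readout HTRF cAMP (cAMP-d2/anti-cAMP-cryptate), 1 h RT before reading.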
structure (smiles),measurement,setting,value
C[C@H]1c2cccc(O)c2C(O)=C2C(=O)[C@]3(O)C(O)=C(C(N)=O)C(=O)[C@@H](N(C)C)[C@@H]3[C@@H](O)[C@@H]21,Potency,[1],inactive
same,Potency,[2],inactive
same,outcome,[3],inactive
same,Potency,[4],inactive
same,Potency,[5],18.8 µM (active)
same,"activity change, positive = activation",[6],-33.4% [at 42.5 µM]
same,Potency,[7],inactive
same,Potency,[8],inactive
same,Potency,[9],inactive
same,Potency,[10],inactive
same,Potency,[11],inactive
same,max response,[12],0.751%
same,Potency,[13],inactive
same,Potency,[14],inactive
same,Potency,[15],inactive
same,Potency,[16],inactive
CN(C)CCC=C1c2ccccc2C=Cc2ccccc21,Potency,[1],inactive
same,Potency,[2],inactive
same,Potency,[4],inactive
same,Potency,[5],inactive
same,"activity change, positive = activation",[6],-12.5% [at 42.5 µM]
same,Potency,[7],inactive
same,Potency,[17],inactive
same,Potency,[9],inactive
same,Potency,[18],inactive
same,Potency,[11],inactive
same,Potency,[13],inactive
same,Potency,[19],23.9 µM (active)
same,Potency,[14],inactive
same,Potency,[15],23.9 µM (active)
same,Potency,[16],23.9 µM (active)
O=C=Nc1cccc(C(F)(F)F)c1,Potency,[20],inactive
same,outcome,[3],inactive
same,Potency,[5],60.7 µM (active)
same,"activity change, positive = activation",[6],-56.5%
same,Potency,[7],inactive
same,Potency,[17],inactive
same,Potency,[9],inactive
same,Potency,[18],inactive
same,Potency,[11],inactive
same,Potency,[19],inactive
same,Potency,[14],inactive
same,Potency,[15],inactive
same,Potency,[16],inactive
CCCCCC[C@@H](O)C/C=C\CCCCCCCC(=O)OCC(O)CO (stereo not given in full),Potency,[1],inactive
same,Potency,[2],inactive
same,outcome,[3],inactive
same,Potency,[4],inactive
same,Potency,[5],inactive
same,"activity change, positive = activation",[6],-2.03%
same,Potency,[7],inactive
same,Potency,[8],inactive
same,Potency,[9],inactive
same,Potency,[18],inactive
same,Potency,[11],inactive
same,max response,[12],10.7%
same,Potency,[13],inactive
same,Potency,[19],inactive
same,Potency,[14],inactive
same,Potency,[15],inactive
same,Potency,[16],inactive
Cc1cccc(O)c1N,Potency,[20],inactive
same,outcome,[3],inactive
same,Potency,[4],inactive
same,"activity change, positive = activation",[6],-14.7%
same,Potency,[7],inactive
same,Potency,[17],inactive
same,Potency,[9],inactive
same,Potency,[10],inactive
same,Potency,[11],inactive
same,Potency,[13],inactive
same,Potency,[19],inactive
same,Potency,[14],inactive
same,Potency,[15],inactive
same,Potency,[16],inactive
CC(CC1c2ccccc2CCc2ccccc21)CN(C)C (stereo not given),Potency,[1],10.7 µM (active)
same,Potency,[2],inactive
same,outcome,[3],inactive
same,Potency,[4],inactive
same,Potency,[7],inactive
same,Potency,[8],inactive
same,Potency,[17],inactive
same,Potency,[9],inactive
same,Potency,[10],inactive
same,Potency,[11],inactive
same,Potency,[13],inactive
same,Potency,[19],inactive
same,Potency,[14],inactive
Cc1ccc2c(Br)cc(Br)c(O)c2n1,Potency,[20],inactive
same,Potency,[5],8.41 µM (active)
same,"activity change, positive = activation",[6],-65.3% [at 42.5 µM]
same,Potency,[7],inactive
same,Potency,[17],inactive
same,Potency,[9],inactive
same,Potency,[11],inactive
same,Potency,[12],5.35 µM (active)
same,Potency,[13],inactive
same,Potency,[19],inactive
same,Potency,[14],inactive
same,Potency,[15],inactive
same,Potency,[16],inactive
O=C(/C=C/c1ccccc1)OCCc1ccccc1,Potency,[1],inactive
same,Potency,[2],inactive
same,outcome,[3],inactive
same,Potency,[4],inactive
same,Potency,[7],inactive
same,Potency,[8],inactive
same,Potency,[9],inactive
same,Potency,[10],inactive
same,Potency,[18],inactive
same,Potency,[11],inactive
same,max response,[12],-0.613%
same,Potency,[13],inactive
same,Potency,[14],inactive
same,Potency,[15],inactive
same,Potency,[16],inactive
C=C1c2cccc(O)c2C(O)=C2C(=O)[C@]3(O)C(O)=C(C(N)=O)C(=O)[C@@H](N(C)C)[C@@H]3[C@@H](O)[C@H]12,Potency,[1],inactive
same,Potency,[2],inactive
same,Potency,[4],inactive
same,"activity change, positive = activation",[6],-14.2% [at 42.5 µM]
same,Potency,[7],inactive
same,Potency,[8],inactive
same,Potency,[9],inactive
same,Potency,[10],inactive
same,Potency,[11],inactive
same,max response,[12],3.62%
same,Potency,[13],inactive
same,Potency,[19],inactive
same,Potency,[14],inactive
same,Potency,[15],inactive
same,Potency,[16],inactive
CCCCN(CCN(CCCC)C(=O)N1CCOCC1)C(=O)N1CCOCC1,Potency,[1],inactive
same,Potency,[2],inactive
same,outcome,[3],inactive
same,Potency,[4],inactive
same,Potency,[7],inactive
same,Potency,[8],inactive
same,Potency,[17],inactive
same,Potency,[9],inactive
same,Potency,[10],inactive
same,Potency,[18],inactive
same,Potency,[11],inactive
same,max response,[12],-14%
same,Potency,[13],inactive
same,Potency,[14],inactive
same,Potency,[15],inactive
same,Potency,[16],inactive
CN1CCCC(CC2c3ccccc3Sc3ccccc32)C1 (stereo not given),Potency,[20],inactive
same,"activity change, positive = activation",[6],-39.8% [at 42.5 µM]
same,Potency,[7],23.9 µM (active)
same,Potency,[8],23.9 µM (active)
same,Potency,[17],inactive
same,Potency,[9],26.8 µM (active)
same,Potency,[10],23.9 µM (active)
same,Potency,[11],inactive
same,Potency,[12],23.9 µM (active)
same,Potency,[13],23.9 µM (active)
same,Potency,[19],23.9 µM (active)
same,Potency,[14],23.9 µM (active)
same,Potency,[15],21.3 µM (active)
same,Potency,[16],23.9 µM (active)
CC/C=C1/OC(=O)c2ccccc21,Potency,[1],inactive
same,Potency,[2],inactive
same,outcome,[3],inactive
same,Potency,[4],inactive
same,Potency,[5],inactive
same,"activity change, positive = activation",[6],-1.59%
same,Potency,[7],inactive
same,Potency,[8],inactive
same,Potency,[17],inactive
same,Potency,[9],inactive
same,Potency,[10],inactive
same,Potency,[18],inactive
same,Potency,[11],inactive
same,max response,[12],-7.38%
same,Potency,[13],inactive
same,Potency,[14],inactive
same,Potency,[15],inactive
same,Potency,[16],inactive
CN1CCCN=C1COC(=O)C(O)(c1ccccc1)C1CCCCC1 (stereo not given),Potency,[1],inactive
same,Potency,[2],inactive
same,Potency,[4],inactive
same,Potency,[5],inactive
same,"activity change, positive = activation",[6],6.85% [at 42.5 µM]
same,Potency,[7],inactive
same,Potency,[8],inactive
same,Potency,[17],inactive
same,Potency,[9],inactive
same,Potency,[10],inactive
same,Potency,[11],inactive
same,Potency,[13],inactive
same,Potency,[14],inactive
same,Potency,[15],inactive
same,Potency,[16],inactive
O=C1C(=O)c2ccccc2C(O)=C1C1CCC(c2ccc(Cl)cc2)CC1 (stereo not given),Potency,[1],inactive
same,Potency,[2],inactive
same,outcome,[3],inactive
same,Potency,[4],inactive
same,Potency,[5],10.6 µM (active)
same,"activity change, positive = activation",[6],0.683% [at 42.5 µM]
same,Potency,[7],inactive
same,Potency,[8],inactive
same,Potency,[9],inactive
same,Potency,[11],inactive
same,Potency,[13],inactive
same,Potency,[19],inactive
same,Potency,[14],inactive
same,Potency,[15],inactive
Cc1cccc(N(C)C(=S)Oc2ccc3c(c2)CCC3)c1,Potency,[1],inactive
same,Potency,[2],inactive
same,outcome,[3],inactive
same,"activity change, positive = activation",[6],-21.2% [at 42.5 µM]
same,Potency,[7],inactive
same,Potency,[8],inactive
same,Potency,[17],inactive
same,Potency,[9],inactive
same,Potency,[10],inactive
same,Potency,[18],inactive
same,Potency,[11],inactive
same,max response,[12],-16.2%
same,Potency,[13],inactive
same,Potency,[19],inactive
same,Potency,[14],inactive
same,Potency,[15],inactive
same,Potency,[16],inactive
